Sampled rows, rich in hits. Any-hit rate of the full collection: about 3.5%.
MITF inh = MITF inhibitors, primary screen, biochemical, AlphaScreen, human | inhibition, % at 2.6 µM | AlphaScreen MITF homodimerization, bead proximity signal | 0.91% of 650,000 active | Microphthalmia-associated transcription factor (Homo sapiens), O75030; in the data active = inhibition above about 50%;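 also: 0% = vehicle wells with protein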
TEAD-YAP block = TEAD-YAP interaction inhibition, primary screen, TEAD-YAP interaction inhibitor project, luminescence, HEK-TIYL cells; 1.4% of 640,000 active; inhibition, % at 9.12 µM; TEAD-Gal4/YAP UAS-luciferase luminescence; in the data active = inhibition above about 32%;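 also: 0% = median of test compound wells and 100% = reference inhibitor wells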
GPR151 ag = activators of human GPR151, primary screen, cell-based, PathHunter beta-arrestin, luminescence; G-protein coupled receptor 151 (Homo sapiens), Q8TDV0; PathHunter beta-arrestin GPR151 cells; activation, % at 11.2 µM; 1% of 650,000 active; AID 1508602, 2020; in the data active = activation above about 4.9%;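 also: 0% = median of compound wells and 100% = cells with positive control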
FBW7 act = FBW7 E3 ligase activators, primary screen, biochemical, AlphaScreen, human. AID 1259310, 2017. 0.13% of 650,000 active. normalized activity (activation), % at 26.1 µM. F-box/WD repeat-containing protein 7 (Homo sapiens), Q969H0. AlphaScreen FBW7–phospho-cyclin E peptide binding, activator screen; in the data active = normalized activity above about 1.9%;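 also: purified mutant Fbw7 with reduced substrate affinity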
Target sequence (Q969H0 whole entry, looked up): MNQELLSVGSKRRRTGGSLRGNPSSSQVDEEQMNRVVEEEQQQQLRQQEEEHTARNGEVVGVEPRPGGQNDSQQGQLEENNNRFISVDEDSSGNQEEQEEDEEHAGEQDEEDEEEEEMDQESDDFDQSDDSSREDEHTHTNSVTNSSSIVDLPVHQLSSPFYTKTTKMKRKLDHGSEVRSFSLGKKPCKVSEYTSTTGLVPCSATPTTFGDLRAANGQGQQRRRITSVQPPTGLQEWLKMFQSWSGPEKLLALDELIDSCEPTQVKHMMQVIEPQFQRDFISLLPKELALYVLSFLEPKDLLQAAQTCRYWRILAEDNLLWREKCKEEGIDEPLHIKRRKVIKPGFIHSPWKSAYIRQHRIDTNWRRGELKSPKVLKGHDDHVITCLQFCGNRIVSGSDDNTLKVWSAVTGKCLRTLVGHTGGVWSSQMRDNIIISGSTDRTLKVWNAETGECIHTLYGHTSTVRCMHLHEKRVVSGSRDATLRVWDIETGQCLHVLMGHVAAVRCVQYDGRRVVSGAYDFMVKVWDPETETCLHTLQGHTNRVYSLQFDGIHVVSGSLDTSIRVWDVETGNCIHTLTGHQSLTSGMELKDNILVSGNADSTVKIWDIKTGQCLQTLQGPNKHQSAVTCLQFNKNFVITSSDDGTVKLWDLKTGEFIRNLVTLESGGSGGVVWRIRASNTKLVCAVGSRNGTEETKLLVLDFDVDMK
An asterisk follows results filed as active; · = no result shown.

SMILES	MITF inh	TEAD-YAP block	GPR151 ag	FBW7 act
COc1cccc(OC)c1C(=O)NC(=S)Nc1ccc(Br)cn1	-2.4	-17.4	-0.9	-0.2
Cc1ccc(-n2c3c(cc(C(=O)Nc4cccc(F)c4)c2=O)C(=O)CCC3)cc1	2.3	-0.8	-0.9	-0.1
CC(C)(C)c1ccc(Cn2cnc3sc4c(c3c2=O)CCCC4)cc1	-2.1	61.6*	0.6	0.2
CNC(=O)CCCCn1c(=S)[nH]c2c([nH]c3ccc(OC)cc32)c1=O	-3.8	5.0	-0.7	-0.1
Cc1ccc(-c2nc(CSCC(=O)N3CCN(C(=O)c4ccco4)CC3)c(C)o2)cc1	0.9	-9.1	-0.2	-0.1
NC(=O)c1ccc(-c2nc(NCCc3ccc(O)cc3)c3ncn(-c4ccsc4)c3n2)cc1	7.7	43.5*	-1.0	0.1
c1ccc(N2CCN(Cc3cccc4ccccc34)CC2)nc1	2.4	-1.8	0.8	-0.3
Cc1csc(NC(=O)c2sc3nc4c(c(C(F)(F)F)c3c2N)CCCC4)n1	11.8	65.0*	1.0	0.1
O=S(=O)(Cc1ccccc1)N1CCN(CC2CC3C=CC2C3)CC1 (configuration not stated)	37.1	1.2	0.5	0.0
CNC(=S)NNC(=O)c1ccc(O)cc1	-1.7	-1.8	-1.3	-0.4
COc1cccc(-c2cc3nc4c(c(NCc5cccnc5)n3n2)CCC4)c1	-0.8	42.2*	-0.6	-0.1
Nc1nc(NCCO)cc(Nc2ccncn2)n1	4.2	-9.0	1.0	0.0
COCCn1c(C)cc(C(=O)COC(=O)c2cccnc2Nc2ccccc2F)c1C	-5.5	13.7	-1.3	0.2
O=[N+]([O-])c1ccccc1NC(=S)N/N=C/c1ccc(O)c(O)c1O	57.2*	48.7*	1.3	-1.1
c1nc(N2CCOCC2)c2sc3nc(N4CCCCC4)c4c(c3c2n1)CCCC4	-1.5	0.8	0.8	-0.1
O=C(Cn1ccc(=NCc2ccccc2)cc1)c1ccc(Cl)cc1	-1.8	22.4	-0.2	-0.1
Cc1ccc(Nc2nc3nonc3n3nnnc23)cc1C	16.0	-8.0	-1.4	0.2
CCn1c(=O)[nH]c2c(C(N)=O)nc(-c3ccccc3F)nc21	1.2	-1.7	-0.1	0.1
CC(=O)Nc1cccc(-c2cnc3c(NCC(C)C)nccn23)c1	10.9	65.2*	-2.0	0.5
Brc1cccc(-c2nc3ccccc3[nH]2)c1	8.9	-51.5	-3.7	1.9*
COc1cc(/C=C(\C#N)C(N)=S)ccc1O	8.8	9.4	0.4	0.1
c1ccc(-n2cnc3c(NCCN4CCOCC4)nc(-c4ccc(N5CCOCC5)nc4)nc32)cc1	1.6	58.8*	-0.4	-0.1
Cc1ccc(C(=O)c2ccc(N)cc2)cc1C	33.7	51.7*	1.9	0.3
Fc1ccc(Nc2nc3nonc3n3nnnc23)cc1	6.1	45.6*	-6.1	0.0
CCOc1ccc(C(c2nnnn2C(C)C)N2CCN(c3ccccc3)CC2)cc1 (configuration not stated)	11.3	-11.3	-0.5	0.7
SMILES	MITF inh	TEAD-YAP block	GPR151 ag	FBW7 act
CC(C)n1cnc2c(NC3CCN(Cc4ccccc4)CC3)nc(-c3cccc(N)c3)nc21	10.5	90.0*	1.6	-0.2
COc1cc(C(=O)N/N=C(\C)c2ccccc2)cc(OC)c1OC	7.3	60.8*	0.8	-0.1
COc1cccc(C(=O)NC(c2ccco2)c2cc(Cl)c3cccnc3c2O)c1 (configuration not stated)	24.6	79.0*	-0.1	-0.3
COc1ccc(CNS(=O)(=O)c2ccc(Cl)c(OC)c2)cc1	-8.5	-0.8	-0.4	-0.3
COc1ccccc1C1(NC(=O)CCn2cccn2)CCCC1	14.9	4.6	1.9	0.1
O=C(/C=C/c1ccco1)Nc1ccc(S(=O)(=O)N2CCCCCC2)cc1	-5.8	2.3	-0.7	-0.2
CCCCOc1ccc(N2C(N)=NC(N)=NC2(C)C)cc1	2.8	37.0*	-0.2	-0.1
Cc1cc(C)nc(N/N=C/c2ccc(O)c(O)c2O)n1	52.4*	11.6	2.1	-1.0
COC(=O)Cc1ccc(NC(=O)c2ccc(C(C)(C)C)cc2)cc1	-10.9	70.8*	1.5	0.3
CNc1cc(F)cc(-c2ccnc(Nc3ccc(-n4nc(C)nc4C)cc3)n2)c1	31.2	58.7*	-2.2	0.3
CC(=O)c1ccc(OCCCC(=O)NCc2ccco2)cc1	7.9	-4.1	-0.5	-0.1
COc1ccc(NC(=O)CCS(=O)(=O)Cc2ccccc2)c([N+](=O)[O-])c1	-6.8	58.2*	-0.2	-0.3
COc1ccc(OC)c(NC(=O)c2cccc([N+](=O)[O-])c2C)c1	3.1	4.2	-0.8	0.1
Nc1c(C(=O)N2CCCCC2)sc2nc(-c3cccs3)cc(C(F)(F)F)c12	-5.0	1.4	-0.5	4.1*
CC(C)CC(=O)N1CCC2(CCC(CNC(=O)c3cc(-c4ccccc4)no3)O2)CC1 (configuration not stated)	4.2	3.9	0.2	0.2
Oc1ccc(CCNc2nc(Nc3ccncn3)nc3c2ncn3-c2ccccc2)cc1	12.4	43.0*	-1.6	0.1
COc1ccc(Cl)cc1C(=O)NCc1ccc2c(c1)cc(C)n2C	-1.2	43.9*	1.1	0.1
O=C(CSc1nnc2ccc(-c3cccnc3)nn12)N1CCCc2ccccc21	7.8	0.1	-0.9	1.9*
CCCC(=O)NCC(c1ccco1)N1CCc2ccccc21 (configuration not stated)	7.1	-9.7	1.8	0.0
CCOC(=O)c1sc(NC(=O)CSc2nnc(CNC(=O)c3cccs3)n2Cc2ccccc2)c(C(=O)OCC)c1C	0.6	-7.9	1.5	0.1
O=C(Cn1nnc(-c2ccccc2)n1)N/N=C/c1ccc(O)c(O)c1O	65.6*	7.9	1.5	-1.3
CCN1/C(=C/C=C/c2cc[n+](CC)c3ccccc23)C=Cc2ccccc21	5.2	8.8	0.0	0.2
O=C(NCCOc1ccccc1)c1cccs1	-1.4	-43.7	-3.8	-0.1
CCc1ccccc1NC(=O)CN(C)C(=O)CCl	-0.6	78.9*	-1.5	0.0

Screens: PubChem, The Scripps Research Institute Molecular Screening Center
